Sampled rows, rich in hits. Any-hit rate of the full collection: about 9.5%.
HPGD inh: qHTS Assay for Inhibitors of HPGD (15-Hydroxyprostaglandin Dehydrogenase) | Potency, µM, for inactives: top-dose activity change, negative = inhibition, most hits filed as inhibitors | purified HPGD, NADH fluorescence kinetic, PGE2 substrate | 4.3% of 150,000 active | 15-hydroxyprostaglandin dehydrogenase [NAD(+)] (Homo sapiens), P15428 | AID 894, 2007; active = well fitted inhibition curve with a large enough effect, not every such curve was filed as active; inconclusive = small, poorly fitted or top-dose-only effect, or another doubt; inactive = no such curve, though single readings can be large or run the other way
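NADH formation kinetics: reaction with 30 uM PGE2 and 1 mM NAD+ (final), 20 nM enzyme, Tris-HCl pH 8 with Tween 20, after 15 min compound preincubation at room temperature. Fluorescence change, last versus first of five reads.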
NPSR antag: qHTS Assay for Antagonists of the Neuropeptide S Receptor: cAMP Signal Transduction; Q6W5P4; CHO-NPSR cells, cAMP TR-FRET, antagonist mode; Potency, µM (top dose mostly 38.3 µM), without a hit: at the highest dose activity change, negative = inhibition, usual class: inhibitors; 1% of 220,000 active; note: nearly all actives have a fitted effect of over 50% in size
Target sequence (Q6W5P4 whole entry, looked up): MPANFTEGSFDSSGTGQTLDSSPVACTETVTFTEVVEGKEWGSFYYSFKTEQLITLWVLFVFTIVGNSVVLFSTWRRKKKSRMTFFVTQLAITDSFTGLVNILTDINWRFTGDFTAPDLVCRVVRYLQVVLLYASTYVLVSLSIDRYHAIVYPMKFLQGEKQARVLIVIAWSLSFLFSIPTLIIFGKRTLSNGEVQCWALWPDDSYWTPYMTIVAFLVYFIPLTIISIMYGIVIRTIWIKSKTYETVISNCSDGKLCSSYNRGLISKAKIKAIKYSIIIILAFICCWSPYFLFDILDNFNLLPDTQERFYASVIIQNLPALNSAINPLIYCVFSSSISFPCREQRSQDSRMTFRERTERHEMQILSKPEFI
Tau fluor counter: Counterscreen qHTS for Inhibitors of Tau Fibril Formation, Fluorescence Polarization; tau K18 P301L Alexa594 fluorescence, heparin fibrillization; Potency, µM (top dose mostly 57.7 µM), without a hit: at the highest dose activity change, negative = decrease; 0.93% of 280,000 active; AID 1463, 2008; note: nearly all actives have a fitted effect of over 55% in size
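Human tau K18 P301L (15 uM unlabeled, 0.24 uM Alexa 594-labeled) in 100 mM sodium acetate pH 7 with 20 uM heparin, 6 hr at 37 C. ThT 30 uM added, 1 hr ambient; Alexa 594 FP and total fluorescence read at 555/632 nm.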
Tau FP inhib: qHTS for Inhibitors of Tau Fibril Formation, Fluorescence Polarization; Microtubule-associated protein tau (Homo sapiens), P10636; K18 P301L tau heparin fibrillization, Alexa594 FP, 6 h; Potency, µM (doses to about 57.7 µM), inactives show at the top dose activity, negative = inhibition, actives largely listed as inhibitors; 0.39% of 280,000 active; note: nearly all actives have a fitted effect of over 55% in size
Target sequence (P10636 561-689 P618L limits assumed): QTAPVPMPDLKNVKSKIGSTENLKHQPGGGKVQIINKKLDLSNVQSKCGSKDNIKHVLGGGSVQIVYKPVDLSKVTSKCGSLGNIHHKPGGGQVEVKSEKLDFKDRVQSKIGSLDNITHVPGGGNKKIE
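K18 P301L tau (15 uM unlabeled/0.24 uM Alexa 594-labeled, final) + compound + heparin 20 uM final; 100 mM NaOAc pH 7; 6 hr 37 C; ThT 30 uM final added, 1 hr RT; FP ex 555/em 632 nm.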
Tau ThT inhib: qHTS for Inhibitors of Tau Fibril Formation, Thioflavin T Binding. Microtubule-associated protein tau (Homo sapiens), P10636. recombinant tau K18 P301L (four-repeat tau fragment), heparin-induced fibrillization, ThT fluorescence. Potency, µM (series often up to 57.4 µM), for inactives: at the highest dose activity, negative = inhibition, hits mostly inhibitors. 2.1% of 270,000 active. AID 1460, 2008; note: nearly all actives have a fitted effect of over 55% in size
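Aggregation was driven by heparin (20 uM final) acting on recombinant tau […] bearing P301L in 100 mM sodium acetate pH 7; fibrils were detected with Thioflavin T.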
ALDH1A1 block: qHTS Assay for Inhibitors of Aldehyde Dehydrogenase 1 (ALDH1A1). Aldehyde dehydrogenase 1A1 (Homo sapiens), P00352. Purified ALDH1A1, NADH fluorescence, propionaldehyde substrate. Potency, µM (series often up to 75.3 µM), for inactives: at the highest dose activity, negative = inhibition, actives largely listed as inhibitors. 7.3% of 220,000 active; active = well fitted inhibition curve with a large enough effect, not every such curve was filed as active; inconclusive = small, poorly fitted or top-dose-only effect, or another doubt; inactive = no such curve, though single readings can be large or run the other way;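 note: plate controls were no enzyme wells and a reference inhibitor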
An asterisk follows results filed as active; ? = inconclusive; . = no result given; [ ] = remark or other dose. Unless noted, calls come from the whole dose curve; as a rule, active = well fitted curve in the direction sought with a large enough effect; inconclusive = small, poorly fitted or top-dose-only effect, or another doubt; inactive = no such curve, though single readings can be large; an effect the other way counts as inactive or inconclusive. Unless noted, % is set by controls: 0 for no effect and ±100 for the full control effect; potency is the fitted concentration of half-maximal effect.

SMILES	HPGD inh	NPSR antag	Tau fluor counter	Tau FP inhib	Tau ThT inhib	ALDH1A1 block
O=C1c2ccccc2-c2onc3c(Oc4ccccc4)cc(O)c1c23	-28%	-12%[46.1 µM]	?	-7%	18µM*	-9%
COc1ccc(/C=C/C(=O)c2ccccc2)c(OC)c1	.	-21%	-10%	3%	?	?
O=C(CSc1nnnn1-c1ccccc1)Nc1ccc(Cl)cn1	-3%	-17%[46.1 µM]	3%	-2%	-2%	2.2µM*
CCOC(=O)C1(Cc2cccc(OC)c2)CCN(Cc2cccnc2)CC1	.	-1%	-22%	-4%	?	-10%
O=C(C1CC1)N1CCN(C(c2ccccc2)c2ccccc2)CC1	-6%	-26%[46.1 µM]	-6%	-7%	-12%	1.1µM*
CN(C)c1ccc(C(=O)OCC(=O)N2CCOCC2)cc1	.	11%	-3%	7%	1%	?
O=C1CCCC(O)=C1C=NCc1ccccc1	.	8%	1%	-6%	3%	1%
NNC(=O)c1ccc(COc2ccc3c(c2)CCC3)o1	-1%	20%	-13%	9%	?	7.9µM*
Cc1ccc(N2C(=O)CS(=O)C(c3ccccc3)C2=O)cc1C (stereo not drawn)	.	3%	-12%	?	?	3.5µM*
CCOc1cc(/C=N/NC(=O)c2cc(-c3cccc(OC)c3)n[nH]2)ccc1O	-25%	.	.	.	.	?
CCc1ccc(NC(=O)CN(c2ccc(Cl)cc2)S(=O)(=O)c2ccsc2C(=O)OC)cc1	.	.	-21%	-17%	1%	.
COC(=O)C1=CN(Cc2ccc(OC)cc2)C=C(C(=O)OC)C1c1cccs1	.	?	-29%	0%	?	?
O=C(Nc1ccc2c(c1)OCCO2)c1cccs1	20µM*	15%	-5%	-1%	-6%	?
COc1ccc(OC)c(C2=NOC(C(=O)N3CCCc4ccccc43)C2)c1 (stereo not drawn)	-25%	-5%[46.1 µM]	-14%	7%	-17%	11µM*
CCCCCCCc1ccc(-c2ccc(O)cc2)nc1	.	-9%	14µM*[quencher]	?	?	6%
CCN(CC)c1ccc2cc(/C(N)=N/NC(=O)c3cccs3)c(=O)oc2c1	.	3%	-4%	-7%	0.79µM*	.
Cn1cccc1Cc1nnc(SCC(=O)N2CCCCCC2)n1CCc1ccccc1	-9%	-15%[46.1 µM]	-3%	11%	?	25µM*
O=C1NC(=Nc2ccc3ccccc3c2)S/C1=C/c1ccco1	.	-20%	?	?	14µM*	?
COc1ccc(-n2c(C)cc(/C=N/Nc3nnc(C)n3N)c2C)cc1	-19%	28%	-27%	?	28µM*	13µM*
COc1ccc2ccccc2c1C1CC(=O)N2CN(C)CSC2=C1C#N (stereo not drawn)	6.3µM*	-15%[46.1 µM]	-26%	22µM*	22µM*	8.9µM*
COc1ccc2cc(C(N)=O)c(=Nc3ccccc3)oc2c1	.	18%	0%	1%	5%	-2%
CC(C)(C)OC(=O)N1CCc2nc(N3CCN(c4ncccn4)CC3)ncc2C1	.	.	-10%	8%	?	.
COc1cc(C(=O)N2CCC(c3nc4ccccc4o3)CC2)cc(OC)c1OC	.	.	-1%	6%	-7%	.
COc1ccc2[nH]c(=O)c(CNc3ccccc3C)cc2c1	.	0%	-18%	-13%	?	.

Screens: PubChem BioAssay, National Center for Advancing Translational Sciences (NCATS)
